Experimental data: PubChem BioAssay
Where “and” joins values, the source holds several entries; their conditions need not be identical. Equal values may be shown once. Records with an inconclusive call do not appear. Calls of active or inactive are those of the source. Unless noted, cut-off not given; nearly all actives show AC50 up to about 26 µM.

How the values were obtained:
[1] = growth inhibition of DIPG glioma cells, dose response, cell-based, SU-DIPG-XVII, MIPE5.0, CellTiter-Glo, qHTS (AID 1347060); details: SU-DIPG-XVII viability, CellTiter-Glo ATP luminescence;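 on AC50: cells exposed to compound for 48 hours before viability readout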
[2] = growth inhibition of DIPG glioma cells, dose response, cell-based, SU-DIPG-XIII, MIPE4.0, CellTiter-Glo, qHTS (AID 1347061; cut-off not given, nearly all actives have AC50 up to about 37 µM;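 further: cells exposed to compound for 48 hours before readout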); details: SU-DIPG-XIII viability, CellTiter-Glo ATP luminescence
[3] = growth inhibition of DIPG glioma cells, dose response, cell-based, JHH-DIPG-1, MIPE4.0, CellTiter-Glo, qHTS (AID 1347062; cut-off not given, nearly all actives have AC50 up to about 27 µM;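 on AC50: cells exposed to compound for two days before readout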); details: JHH-DIPG-1 viability, CellTiter-Glo ATP luminescence
[4] = growth inhibition of DIPG glioma cells, dose response, cell-based, SU-DIPG-IV, MIPE4.0, CellTiter-Glo, qHTS (AID 1347063; cut-off not given, nearly all actives have AC50 up to about 30 µM;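 further: compound exposure lasted 48 hours before the viability readout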); details: SU-DIPG-IV viability, CellTiter-Glo ATP luminescence
[5] = growth inhibition of DIPG glioma cells, dose response, cell-based, SU-DIPG-XIII, MIPE5.0, CellTiter-Glo, qHTS (AID 1347064; cut-off not given, nearly all actives have AC50 up to about 23 µM;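 on AC50: cells exposed to compound for 48 hours before the viability read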); details: SU-DIPG-XIII viability, CellTiter-Glo ATP luminescence
[6] = viability loss in pontine glioma line – cell-based, SU-DIPG-XXV, MIPE5.0, CellTiter-Glo, qHTS, dose response (AID 1347065); details: CellTiter-Glo ATP luminescence;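 further: cells exposed to compound for 48 hours before ATP readout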
[7] = SU-DIPG-VI glioma cell viability, MIPE4.0 library, CellTiter-Glo luminescence, qHTS (AID 1347066; cut-off not given, nearly all actives have AC50 up to about 30 µM;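 further: cells exposed to compound for 48 hours before readout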); details: CellTiter-Glo ATP luminescence
[8] = JHH-DIPG-1 glioma cell viability, MIPE5.0 library, CellTiter-Glo luminescence, qHTS (AID 1347067); details: JHH-DIPG-1 glioma viability, CellTiter-Glo ATP luminescence;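 further: cells exposed to compound for 48 hours before readout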
[9] = SU-DIPG-XXV glioma cell viability, MIPE5.0 library, qHTS (AID 1347068; cut-off not given, nearly all actives have IC50 up to about 30 µM;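 on IC50: cells exposed to compound for 48 hours before viability readout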)
[10] = sensitizers of A549 cells to miR-34 induction, primary screen, imaging, A549 dox-inducible miR-34, nuclei and caspase counts (AID 1347080;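 active means compounds whose cell count with miR-34 switched on is under 0.7 times the count with it off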); details: A549 miR-34 inducible, Hoechst nuclei count, 48 h
[11] = survival rescue of mitochondrial mutant cells in low glucose, primary screen, MELAS cybrids, Rieske KO mouse fibroblasts, CellTiter-Glo (AID 1508586;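 active means mean z-score across replicates of 1.96 or higher in either the MELAS or the Rieske mutant cell line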;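 further: z relative to plate mean and SD of compound and empty wells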)
[12] = LFS_MB_P medulloblastoma growth inhibition, cell-based, chromothripsis tumors, cisplatin or BGB combos (AID 1671449; in the data active means inhibition above about 80%;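 further: cells exposed for 96 hours; 0% = vehicle DMSO and 100% = killing by high DMSO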); details: LFS_MB_P medulloblastoma cells
[13] = HDN33 neuroblastoma growth inhibition, cell-based, chromothripsis tumors, cisplatin or BGB combos (AID 1671450; in the data active means inhibition above about 80%;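 further: cells exposed to compound for four days; 0% = vehicle DMSO and 100% = cell killing by high DMSO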); details: HDN33 neuroblastoma cells, stronger effect = higher value
[14] = ICB984 medulloblastoma cell growth inhibition, synergistic combos for chromothripsis tumors, cisplatin or BGB combos (AID 1671451; call rule not given here;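 further: cells exposed for 96 hours before readout; 0% = vehicle DMSO and 100% = killing by high DMSO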); details: ICB984 medulloblastoma cells, drug combinations, stronger effect = higher value
[15] = HTB85 osteosarcoma cell growth inhibition, synergistic combos for chromothripsis tumors, BGB or cisplatin IC20 combos (AID 1671453; in the data active means inhibition above about 80%;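 further: cells exposed for 96 hours before readout; 0% = vehicle DMSO and 100% = high DMSO killing control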); details: HTB85 osteosarcoma cells, drug combinations, stronger effect = higher value
[16] = MDA-MB-436 breast carcinoma cell growth inhibition, synergistic combos for chromothripsis tumors, BGB or cisplatin combos (AID 1671458; call rule not given here;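 further: cells exposed for 96 hours; 0% = vehicle DMSO and 100% = killing by high DMSO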); details: MDA-MB-436 breast carcinoma growth inhibition, drug combinations, stronger effect = higher value
[17] = growth inhibition of BT084 medulloblastoma cells, cell-based, ICGC_MB145, cisplatin and BGB IC40 combos (AID 1671461; in the data active means inhibition above about 80%;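 further: cells exposed to drugs for 96 hours; 0% = vehicle DMSO and 100% = high DMSO full killing control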); details: drug combinations, stronger effect = higher value
[18] = growth inhibition of RCMB18 medulloblastoma cells, cell-based, cisplatin and BGB IC40 combos (AID 1671462; in the data active means inhibition above about 80%;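 further: cells exposed to compound for four days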); details: stronger effect = higher value
[19] = stronger effect = lower value, cell number ratio, induced over uninduced
[20] = measured here: relative caspase fold change +Dox/-Dox
[21] = measured here: total cells with miR-34 induction, stronger effect = lower value
[22] = measured here: total cells without miR-34 induction
[23] = MELAS cybrid survival, CellTiter-Glo 48 h, stronger effect = higher value
[24] = Rieske KO mouse fibroblast survival, CellTiter-Glo 72 h

In the case of `COc1cc2c(Oc3ccc(NC(=O)C4(C(=O)Nc5ccc(F)cc5)CC4)cc3F)ccnc2cc1OCCCN1CCOCC1`, the AC50 [1] is reported as 2.63 µM (active), the AC50 [2] is reported as 8.33 µM (active) and the AC50 [3] is reported as 18.7 µM (active). The AC50 [4] was 6.62 µM (active), the AC50 [5] was 3.72 µM (active) and the AC50 [6] was 1.32 µM (active). For the same molecule, the AC50 [7] was 11.8 µM (active), the AC50 [8] was 5.9 µM (active) and the IC50 [9] was 3.72 µM (active). The fold change [10, 19] was 1.06 (inactive), the fold change [10, 20] was 0.77 and the cell count [10, 21] was 1060. For the same molecule, the cell count [10, 22] was 992, the z-score [11, 23] was 2.58 (active) and the z-score [11, 24] was 0.0525.
For `CC(C)(OCc1nn(Cc2ccccc2)c2ccccc12)C(=O)O`, the outcome [1] was “inactive”, the outcome [2] was “inactive” and the outcome [3] was “inactive”. The outcome [4] was “inactive”, the outcome [5] was “inactive” and the outcome [6] was “inactive”. For the same molecule, the outcome [7] was “inactive”, the outcome [8] was “inactive” and the outcome [9] was “inactive”. The fold change [10, 19] was 0.935 (inactive), the fold change [10, 20] was 0.724 and the cell count [10, 21] was 9310. For the same molecule, the cell count [10, 22] was 9960, the z-score [11, 23] was -0.401 (inactive) and the z-score [11, 24] was -0.561.
With `Nc1ncnc2c1c(-c1cnc3[nH]ccc3c1)nn2C1CCCC1` the AC50 [1] was 0.934 µM (active), the AC50 [2] was 3.72 µM (active) and the AC50 [3] was 6.62 µM (active). For the same molecule, the AC50 [4] was 0.296 µM (active), the AC50 [5] was 1.32 µM (active) and the AC50 [6] was 0.661 µM (active). The AC50 [7] was 4.69 µM (active), the AC50 [8] was 1.66 µM (active) and the IC50 [9] was 1.66 µM (active). For the same molecule, the fold change [10, 19] was 0.933 (inactive), the fold change [10, 20] was 0.447 and the cell count [10, 21] was 1360. For the same molecule, the cell count [10, 22] was 1460, the z-score [11, 23] was 2.61 (active) and the z-score [11, 24] was -3.58. The inhibition ([12]; at 0.5 µM, stronger effect = higher value) was -21.6% (inactive), the inhibition ([12]; measured here: combination with BGB IC20, at 0.005 µM) was -12.8% and the inhibition ([12]; measured here: combination with BGB IC40, at 0.005 µM) was -34.4%. It also gave an inhibition ([12]; measured here: combination with BGB IC40, at 0.05 µM) of -33.1%, an inhibition ([12]; measured here: combination with cisplatin, at 0.5 µM, stronger effect = higher value) of -37.9% and an inhibition ([12]; measured here: combination with cisplatin, at 5 µM, stronger effect = higher value) of 101%. For the same molecule, the inhibition ([13]; BGB combo, at 5 µM) was 93.7%, the inhibition ([13]; at 0.5 µM) was 34.8% (inactive) and the inhibition ([13]; cisplatin combo, at 5 µM) was 89.8%. The inhibition ([13]; measured here: with BGB IC20 combination, at 0.5 µM) was 27.9%, the inhibition ([13]; measured here: with cisplatin IC20 combination, at 0.5 µM) was 38.9% and the inhibition ([13]; single agent, at 5 µM) was 94.1%. The inhibition ([14]; BGB IC20 combo, at 0.005 µM) was 3.47%, the inhibition ([14]; BGB IC40 combo, at 0.005 µM) was 0.136% and the inhibition ([14]; BGB IC40 combo, at 0.05 µM) was 75.2%. For the same molecule, the inhibition ([14]; at 0.5 µM) was -26.8% (inactive), the inhibition ([14]; cisplatin combo, at 0.05 µM) was 74.3% and the inhibition ([14]; cisplatin combo, at 0.5 µM) was -46.2%. For the same molecule, the inhibition ([14]; cisplatin combo, at 5 µM) was -4.06%, the inhibition ([14]; measured here: 5 uM single agent, at 5 µM) was -4.21% and the inhibition ([15]; at 0.5 µM) was 49.5% (inactive). The inhibition ([15]; measured here: with BGB IC20, at 0.5 µM) was 55.4%, the inhibition ([15]; measured here: with BGB IC20, at 5 µM) was 97.6% and the inhibition ([15]; measured here: with cisplatin IC20, at 0.5 µM) was 38.8%. For the same molecule, the inhibition ([15]; measured here: with cisplatin IC20, at 5 µM) was 94.1%, the inhibition ([15]; single agent, at 5 µM) was 95.9% and the inhibition ([16]; at 0.5 µM) was -11.6% (inactive). The inhibition ([16]; measured here: BGB combination, at 0.5 µM) was 0.573%, the inhibition ([16]; measured here: BGB combination, at 5 µM) was 42.9% and the inhibition ([16]; measured here: cisplatin combination, at 0.5 µM) was -39.3%. For the same molecule, the inhibition ([16]; measured here: cisplatin combination, at 5 µM) was 36.2%, the inhibition ([17]; at 0.5 µM) was 26.7% (inactive) and the inhibition ([17]; cisplatin combination, at 0.5 µM) was 42.3%. For the same molecule, the inhibition ([17]; cisplatin combination, at 5 µM) was 38.7%, the inhibition ([17]; measured here: BGB IC40 combination 0.05 uM, at 0.05 µM) was -23% and the inhibition ([17]; single agent, at 5 µM) was 59.1%. For the same molecule, the inhibition ([18]; at 0.5 µM) was 1.21% (inactive), the inhibition ([18]; cisplatin combo, at 5 µM) was 73.6% and the inhibition ([18]; measured here: BGB IC40 combination, at 0.05 µM) was -7.03%. For the same molecule, the inhibition ([18]; measured here: combination with cisplatin, at 0.5 µM) was -23.9% and the inhibition ([18]; single agent, at 5 µM) was 64.6%.
In the case of `C=C1C(=O)O[C@@H]2[C@H]3O[C@]3(C)CC/C=C(\C)CC[C@@H]12`, the AC50 [1] is reported as 9.34 µM (active), the AC50 [2] is reported as 16.6 µM (active) and the AC50 [3] is reported as 14.8 µM (active). The AC50 [4] was 7.43 µM (active), the AC50 [5] was 4.68 µM (active) and the AC50 [6] was 7.42 µM (active). For the same molecule, the AC50 [7] was 3.72 µM (active), the AC50 [8] was 6.61 µM (active) and the IC50 [9] was 16.6 µM (active). The fold change [10, 19] was 0.927 (inactive) and 0.781 (inactive), the fold change [10, 20] was 1.09 and 1.49 and the cell count [10, 21] was 4920 and 316. The cell count [10, 22] was 5310 and 404, the z-score [11, 23] was 2.28 (active) and the z-score [11, 24] was -0.174.
